# Among all 2,400 compounds or so, about 180 (7.5%) were called active. Only a selection was taken, and actives are over-represented in it overall. A number with no mark means an inactive call.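 Rule for the calls: active = readout below zero, meaning a drop past 3 SD under the dofetilide-free negative control mean; inactive = the rest.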
# Target: Potassium voltage-gated channel subfamily KQT member 2 (Rattus norvegicus) (UniProt O88943)
# Experiment: rat KCNQ2 channel inhibition by compounds alone, confirmation, counter-screen for hERG block protector project, cell-based, CHO, FluxOR thallium flux (AID 1946)
# Details: CHO-KCNQ2 cells, FluxOR thallium flux fluorescence; at 10 µM; active compounds read low; zero marks the 3-SD hit cutoff
# Chain of Potassium voltage-gated channel subfamily KQT member 2 (Rattus norvegicus) (O88943 whole entry, looked up): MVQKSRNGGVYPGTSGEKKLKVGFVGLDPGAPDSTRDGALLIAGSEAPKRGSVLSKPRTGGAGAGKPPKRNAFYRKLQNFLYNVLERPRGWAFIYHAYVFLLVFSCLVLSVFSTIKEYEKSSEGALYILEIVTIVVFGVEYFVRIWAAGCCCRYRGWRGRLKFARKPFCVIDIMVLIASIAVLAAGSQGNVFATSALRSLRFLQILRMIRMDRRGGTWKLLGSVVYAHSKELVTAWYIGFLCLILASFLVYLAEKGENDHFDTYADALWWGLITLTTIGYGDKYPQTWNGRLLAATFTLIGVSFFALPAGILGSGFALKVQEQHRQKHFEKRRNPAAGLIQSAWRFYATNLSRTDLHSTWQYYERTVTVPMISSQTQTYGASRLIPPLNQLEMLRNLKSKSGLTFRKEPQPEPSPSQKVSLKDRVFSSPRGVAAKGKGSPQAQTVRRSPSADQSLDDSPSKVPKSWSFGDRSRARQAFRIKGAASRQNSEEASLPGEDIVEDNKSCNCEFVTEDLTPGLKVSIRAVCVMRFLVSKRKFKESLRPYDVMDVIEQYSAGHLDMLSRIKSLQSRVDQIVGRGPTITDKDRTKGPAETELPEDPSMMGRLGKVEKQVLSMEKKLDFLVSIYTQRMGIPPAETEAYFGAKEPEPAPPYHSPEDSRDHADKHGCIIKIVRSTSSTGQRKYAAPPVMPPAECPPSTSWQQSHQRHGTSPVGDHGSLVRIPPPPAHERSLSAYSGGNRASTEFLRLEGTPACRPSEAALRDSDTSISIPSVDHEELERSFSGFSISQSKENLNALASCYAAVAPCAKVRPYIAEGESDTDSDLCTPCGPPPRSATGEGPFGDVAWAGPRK
row,SMILES,activity change vs negative control
1,O=C(NC(=S)Nc1cccnc1)c1cc2ccccc2o1,31.9%
2,S=c1nc(C2CCCCC2)[nH]c2ccccc12,25.5%
3,COc1ccc(C(=O)CC(=O)C(=O)Nc2ccccc2Cl)cc1,73.9%
4,CC(C)(C)c1ccc(C(=O)CC(=O)c2cc(Cl)ccc2O)cc1,9.8%
5,Oc1c(Cl)cc(Cl)cc1/C=N/c1ncn[nH]1,53.4%
6,O=C(CCCOc1ccc(Cl)cc1Cl)Nc1ccccc1C(=O)O,-11.5% (active)
7,O=C(COc1ccc(Br)cc1Br)NC(=S)N1CCCc2ccccc21,-2.3% (active)
8,O=c1c(-c2cccc3ccccc23)[n+]([O-])c2ccccc2n1O,27.4%
9,O=C(NC(=S)NCCC1=CCCCC1)c1ccco1,66.4%
10,Cc1ccc(-c2csc(=S)[nH]2)cc1,106%
11,O=C(Nc1nnc(-c2ccccc2)o1)c1ccc(Cl)cc1,13.6%
12,CCC(=O)N1CCN(c2nc(CC)nc3sc4c(c23)CCCC4)CC1,-20.7% (active)
13,Cc1ccc(-c2nc3ccccc3c(=O)n2O)cc1,29.3%
14,O=C(NC(=S)Nc1cccc(C(F)(F)F)c1)c1csnn1,138%
15,CCCCNC(=S)NC(=O)c1ccc([N+](=O)[O-])cc1,46.5%
16,CCOC(=O)C1CCCN(C(=S)NC(=O)/C=C/c2ccc(F)cc2)C1 (centres undefined),1.2%
17,Cc1c(C(=O)NC(=S)NCc2cccnc2)oc2ccccc12,5.5%
18,CN1C(=O)c2ccc(C(=O)NCc3ccccc3)cc2C1=O,10.5%
19,Cc1ccc(/C=N/Nc2ccc(C(=O)O)cc2)o1,5.5%
20,Cc1nc(NCc2cccnc2)c2c3c(sc2n1)CC(C)CC3 (centres undefined),49.7%
21,O=C(C1CCN(S(=O)(=O)c2cc(Cl)ccc2Cl)CC1)N1CCOCC1,1.9%
22,Cc1ccccc1NC(=O)C(=O)NNC(=O)COc1ccc2ccccc2c1,48.1%
23,CN1N=C(C(=O)N2CCc3c([nH]c4ccccc34)C2c2c(F)cccc2Cl)CCC1=O (centres undefined),0.6%
24,COc1ccc([N+](=O)[O-])cc1N(CC(=O)NCc1ccco1)S(C)(=O)=O,9.4%
25,NC(=O)c1cccc(N=Cc2cc(Cl)cc(Cl)c2O)c1,43.3%
26,Cc1ccc(NC(=O)CCc2nc3sc4c(c3c(=O)[nH]2)CCCC4)c(Br)c1,-0.3% (active)
27,CC1Cc2ccccc2N1C(=S)NC(=O)c1ccc(Cl)cc1Cl (centres undefined),83.8%
28,O=C(NC(=S)NCCC1=CCCCC1)c1ccc(Br)o1,26.5%
29,CC(=O)C1=C(O)C(=O)N(c2cccnc2)C1c1ccc(Cl)cc1 (centres undefined),-2.8% (active)

# From PubChem BioAssay AID1946 (Johns Hopkins Ion Channel Center, 2009)
